We go through eleven molecules from PubChem BioAssay (EPA / NIEHS).

Experiment [1] can be described thus: ATG_CRE_CIS: Attagene CIS-FACTORIAL HepG2 Assay for human cAMP Responsive Element (CRE) binding protein 3 (AID 2282926). Particulars: HepG2 CRE cis-reporter, Attagene multiplexed mRNA; actives raise or lower the signal. Summed up:
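Endogenous transcription factor activity read via CRE-regulated reporter transcripts in transfected HepG2 cells. After 24 h exposure, RNA was reverse-transcribed, amplified, fluorescently labelled and sized by capillary electrophoresis; gain or loss fitted against DMSO.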

The target in experiment [2] is CCAAT/enhancer-binding protein beta (Homo sapiens) (UniProt P17676). Put plainly: ATG_C_EBP_CIS: Attagene CIS-FACTORIAL HepG2 Assay for human CCAAT/Enhancer Binding Protein (C/EBP) beta (AID 2282927). The settings on record: HepG2 Attagene cis-factorial transcription factor reporter; actives raise or lower the signal. In short, it runs like this: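 Endogenous C/EBPb-driven reporter transcripts measured in transfected human HepG2 cells at 24 h via RT-PCR and capillary electrophoresis of labelled fragments. Activity fitted in both directions relative to DMSO baseline.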

Experiment [3] is described as follows: ATG_CMV_CIS: Attagene CIS-FACTORIAL HepG2 Assay for human CMV (Internal Marker) (AID 2282928).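 Also: endpoint acts as a background internal control marker rather than a target.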 Particulars: HepG2 CMV promoter reporter, transcription factor profiling; actives raise or lower the signal. In short, it runs like this: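 Readout: fluorescent reporter cDNA fragments separated by capillary electrophoresis after RT-PCR and HpaI cut. Cells: HepG2 carrying transfected cis-promoter reporter constructs, dosed 24 h. Endpoint serves as background internal-marker control, fit bidirectionally versus DMSO.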

Experiment [4] can be described thus: ATG_DR4_LXR_CIS: Attagene CIS-FACTORIAL HepG2 Assay for human Liver X Receptor (LXR), DR4 submotif (AID 2282929). Particulars: HepG2 Attagene DR4 cis-reporter, mRNA transcription; actives raise or lower the signal. Summed up:
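Fluorescence intensity of labelled reporter cDNA fragments, separated by capillary electrophoresis, gives the signal. HepG2 cells bearing cis-regulated reporter constructs were treated 24 h; activity fitted bidirectionally relative to DMSO negative control.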

In experiment [5] the target is Aryl hydrocarbon receptor (Homo sapiens) (UniProt P35869). Put plainly: ATG_Ahr_CIS: Attagene CIS-FACTORIAL HepG2 Assay for human Aryl Hydrocarbon Receptor (Ahr) (AID 2282930). The settings on record: HepG2 AhR cis-factorial reporter transcription; actives raise or lower the signal. Summed up:
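Reporter mRNA levels, quantified by RT-PCR and fluorescent capillary electrophoresis, reflect endogenous AhR transcriptional activity in HepG2 cells carrying transfected cis-promoter reporter constructs. Readout at 24 h post-dose; gain or loss fitted against DMSO baseline.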

The nature of experiment [6]: ATG_AP_1_CIS: Attagene CIS-FACTORIAL HepG2 Assay for human Activator Protein 1 (AP-1) (AID 2282931). The settings on record: HepG2 Attagene cis-factorial AP-1 reporter mRNA; actives raise or lower the signal. In short, it runs like this:
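Multiplexed HepG2 reporter assay, 24 h dosing. mRNA induction detected by RT-PCR plus capillary electrophoresis. Activity fitted in both directions against DMSO.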

The nature of experiment [7]: ATG_AP_2_CIS: Attagene CIS-FACTORIAL HepG2 Assay for human Activator Protein 2 (AP-2) (AID 2282932). The settings on record: HepG2 AP-2 cis-reporter, Attagene transcription factor profiling; actives raise or lower the signal. Summed up:
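Endogenous transcription factor activity is reported through transfected multiplex reporter constructs in HepG2, after 24 h of compound exposure. Transcripts were quantified by RT-PCR and capillary electrophoresis of fluorescent fragments. Bidirectional fit against DMSO.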

Experiment [8] in a line: ATG_BRE_CIS: Attagene CIS-FACTORIAL HepG2 Assay for human Bone Morphogenetic Protein (BMP) Response Element (BRE) (AID 2282933). Particulars: HepG2 BMP response element reporter, Attagene transcription factor profiling; actives raise or lower the signal. In short, it runs like this: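 Transient MRTU transfection of human HepG2 liver cells; 24 h compound treatment; total RNA isolated, reverse-transcribed, PCR-amplified, 6-FAM labelled, HpaI-cut, capillary electrophoresis. DMSO = negative control/baseline, bidirectional fit.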

For experiment [9], the target named is Retinoic acid receptor alpha (Homo sapiens) (UniProt P10276). The experiment in a line: ATG_DR5_RAR_CIS: Attagene CIS-FACTORIAL HepG2 Assay for human Retinoic Acid Receptor Alpha (RARE), DR5 submotif (AID 2282934).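 As to AC50: reporter responds to endogenous RAR alpha beta and gamma in HepG2 not RARA alone.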 Particulars: HepG2 Attagene cis-factorial RARE DR5 reporter, mRNA; actives raise or lower the signal. Summed up: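 Reporter transcripts from a DR5-regulated unit, measured via RT-PCR plus capillary electrophoresis, reflect endogenous RAR activity in transiently transfected human HepG2 liver cells. Exposure lasted 24 h; gain or loss of signal scored against DMSO.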

The nature of experiment [10]: APR_HepG2_NuclearSize_72hr: Apredica 72-hour HepG2 Assay for Nuclear Size (AID 2282925). The settings on record: high-content imaging, actives raise or lower the signal. Summed up: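 Nuclear size was read by high-content imaging of Hoechst 33342 stain after formaldehyde fixation. Compounds ran 72 h on HepG2 at 0.39 to 200 uM, with final DMSO 0.5% v/v. Curves fitted both directions relative to DMSO control.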

Structures are written as SMILES. Several values for one entry are separate records, joined by “and”; a condition that tells them apart may be missing. Equal entries are not always repeated. Some compounds were tested as several samples or in several runs, with calls that do not always agree. Activity calls are given as the source filed them. The calls were made as follows: active = hit-call score of the fitted dose curve at least 0.9, where 1 is the maximum; inactive = score below 0.9.

CCAAT/enhancer-binding protein beta (Homo sapiens), sequence (P17676 whole entry, looked up, the tested form may be a part): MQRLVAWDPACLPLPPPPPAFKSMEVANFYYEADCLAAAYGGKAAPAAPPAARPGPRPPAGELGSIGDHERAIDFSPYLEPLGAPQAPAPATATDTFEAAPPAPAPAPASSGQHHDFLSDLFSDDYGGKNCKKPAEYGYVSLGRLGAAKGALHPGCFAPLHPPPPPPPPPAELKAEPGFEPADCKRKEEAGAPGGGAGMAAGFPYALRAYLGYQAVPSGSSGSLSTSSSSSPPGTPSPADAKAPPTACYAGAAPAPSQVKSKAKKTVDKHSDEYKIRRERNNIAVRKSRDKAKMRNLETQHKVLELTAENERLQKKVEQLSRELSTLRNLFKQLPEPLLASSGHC
Aryl hydrocarbon receptor (Homo sapiens), sequence (P35869 whole entry, looked up): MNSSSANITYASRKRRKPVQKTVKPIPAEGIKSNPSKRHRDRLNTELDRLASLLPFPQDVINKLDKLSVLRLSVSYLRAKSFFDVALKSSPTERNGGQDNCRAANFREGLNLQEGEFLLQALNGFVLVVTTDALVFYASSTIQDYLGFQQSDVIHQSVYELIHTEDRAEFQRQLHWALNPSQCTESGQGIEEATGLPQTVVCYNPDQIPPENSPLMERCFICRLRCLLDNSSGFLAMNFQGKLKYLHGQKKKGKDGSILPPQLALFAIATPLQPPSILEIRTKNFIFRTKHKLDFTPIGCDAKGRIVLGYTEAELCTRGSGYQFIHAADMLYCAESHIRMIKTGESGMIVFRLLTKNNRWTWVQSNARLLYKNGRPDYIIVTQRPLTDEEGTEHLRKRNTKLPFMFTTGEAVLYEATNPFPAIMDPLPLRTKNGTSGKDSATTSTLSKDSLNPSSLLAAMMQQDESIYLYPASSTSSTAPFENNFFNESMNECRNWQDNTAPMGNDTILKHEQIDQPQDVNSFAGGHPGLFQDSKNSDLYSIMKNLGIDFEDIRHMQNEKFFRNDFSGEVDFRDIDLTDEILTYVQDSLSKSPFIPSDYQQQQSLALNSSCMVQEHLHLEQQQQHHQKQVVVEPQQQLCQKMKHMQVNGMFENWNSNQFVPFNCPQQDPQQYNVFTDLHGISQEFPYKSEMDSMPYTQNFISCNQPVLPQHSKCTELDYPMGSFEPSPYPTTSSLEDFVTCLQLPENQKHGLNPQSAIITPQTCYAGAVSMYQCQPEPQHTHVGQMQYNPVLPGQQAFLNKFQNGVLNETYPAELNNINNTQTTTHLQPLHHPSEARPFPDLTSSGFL
Retinoic acid receptor alpha (Homo sapiens), sequence (P10276 whole entry, looked up): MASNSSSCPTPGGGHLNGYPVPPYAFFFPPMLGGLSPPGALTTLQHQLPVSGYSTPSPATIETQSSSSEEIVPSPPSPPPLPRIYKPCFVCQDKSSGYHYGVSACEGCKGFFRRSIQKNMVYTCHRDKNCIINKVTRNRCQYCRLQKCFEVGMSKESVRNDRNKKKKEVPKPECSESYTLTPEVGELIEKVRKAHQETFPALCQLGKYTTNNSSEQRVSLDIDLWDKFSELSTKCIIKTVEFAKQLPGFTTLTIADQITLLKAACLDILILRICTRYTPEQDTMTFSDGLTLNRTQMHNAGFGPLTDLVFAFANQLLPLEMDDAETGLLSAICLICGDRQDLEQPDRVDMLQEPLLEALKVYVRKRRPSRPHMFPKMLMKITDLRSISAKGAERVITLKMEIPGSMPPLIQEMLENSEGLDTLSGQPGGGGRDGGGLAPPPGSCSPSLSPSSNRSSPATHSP

What is called AC50 is the concentration at which the activity in the assay is half-maximal. With `CCOC(=O)CC(SP(=S)(OC)OC)C(=O)OCC` (stereo not given), the AC50 in experiment [1] was 26.6 µM (active); in [6], 41.2 µM (active); in experiment [8], 69.2 µM (active) and 28.1 µM (active). Further, the molecule was called inactive in experiment [1], in [2], in [3], in experiment [4], in experiment [5] and in experiment [6]. For the same molecule, the molecule was called inactive in [7].
Take `CON(C)C(=O)Nc1ccc(Cl)c(Cl)c1`: the outcome in experiment [1], in [2], in [3], in experiment [4], in [6] and in experiment [7] was inactive. The outcome in experiment [8] and in experiment [9] was inactive. In addition, the AC50 in experiment [3] was 55.6 µM (active); in experiment [5], 27.4 µM (active) [middle of 4 runs].
Consider `CCCN(CCC)c1c([N+](=O)[O-])cc(S(N)(=O)=O)cc1[N+](=O)[O-]`, for which the outcome in experiment [1], in experiment [2], in experiment [3], in experiment [4], in experiment [5] and in [6] was inactive. Also, the result in experiment [7], in [8] and in [9] was inactive. In addition, the AC50 is 4.79 µM (active) and 11.1 µM (active) in experiment [4]; 1.22 µM (active) and 1.19 µM (active) in experiment [9].
For `Oc1ccccc1-c1ccccc1`, the half-maximal activity concentration (AC50) in experiment [1] was 148 µM (active); in [3], 56.6 µM (active); in experiment [4], 80.3 µM (active) and 64 µM (active); in experiment [5] it was 40.5 µM (active); in [6], 88.3 µM (active); in experiment [8], 71.7 µM (active) and 150 µM (active). Moreover, the outcome in experiment [1], in experiment [2], in experiment [3], in [5], in experiment [6] and in experiment [7] was inactive.
With `CC(C)C1(C)N=C(c2nc3ccccc3cc2C(=O)O)NC1=O` (stereo not given), the outcome in experiment [10], in experiment [1], in experiment [2], in [3], in [4] and in experiment [5] was inactive. Also, the result in experiment [6], in experiment [7], in experiment [8] and in [9] was inactive.
Regarding `OC(c1ccc(Cl)cc1)(c1cncnc1)c1ccccc1Cl` (stereo not given), the molecule was classed as inactive in [1], in experiment [2], in experiment [3], in experiment [4], in [5] and in [6]. Further, the molecule was classed as inactive in experiment [7], in experiment [8] and in [9]. The AC50 is 2.95 µM (active) in experiment [3]; 13.1 µM (active) in experiment [4]; 13.3 µM (active) in [6]; 19.8 µM (active) in [8]; 13.1 µM (active) in [9].
For the molecule `CO/C=C(/C(=O)OC)c1ccccc1Oc1cc(Oc2ccccc2C#N)ncn1`, the AC50 in experiment [1] was 21 µM (active); in experiment [2] it was 7.46 µM (active); in [4] it was 41.8 µM (active) and 26.2 µM (active) and 52.9 µM (active); in [5] it was 106 µM (active) and 122 µM (active); in experiment [6] it was 9.92 µM (active). Besides, the outcome in experiment [1], in experiment [2], in [3], in experiment [4], in experiment [5] and in [6] was inactive. Moreover, the molecule was called inactive in [7], in experiment [8] and in experiment [9].
In the case of `N#Cc1nn(-c2c(Cl)cc(C(F)(F)F)cc2Cl)c(N)c1S(=O)C(F)(F)F` (stereo not given), the AC50 in experiment [1] is 17.5 µM (active); in experiment [2], 18.1 µM (active); in [4] it was 50.5 µM (active); in experiment [6], 9.67 µM (active); in [8], 24.8 µM (active); in experiment [9], 7.78 µM (active). The result in experiment [1], in experiment [2], in [3], in experiment [4], in experiment [5] and in experiment [6] was inactive. For the same molecule, the result in [7], in [8] and in experiment [9] was inactive.
Consider `CCCCOC(=O)c1ccccc1C(=O)OCCCC`, for which the call in [1], in experiment [2], in experiment [3], in experiment [4], in experiment [5] and in [6] was inactive. For the same molecule, the molecule was called inactive in [7], in experiment [8] and in [9]. Moreover, the AC50 was 177 µM (active) in [4]; 68.2 µM (active) and 85.6 µM (active) in experiment [6].
`CNC(=S)S`: the molecule was called inactive in [10], in experiment [1], in experiment [2], in experiment [3], in experiment [4] and in experiment [5]. In addition, the result in experiment [6], in [7] and in experiment [8] was inactive. The AC50 was 50 µM (active) in experiment [3], 33.2 µM (active) in experiment [5], 50 µM (active) in [6] and 65.9 µM (active) in experiment [8].
Turning to `CC(C)(C)c1ccc(CSc2cnn(C(C)(C)C)c(=O)c2Cl)cc1`, the call in [10], in experiment [3], in experiment [5] and in experiment [7] was inactive. Moreover, the half-maximal activity concentration (AC50) in experiment [1] was 0.188 µM (active); in experiment [2] it was 0.0129 µM (active); in experiment [4], 50 µM (active); in experiment [6], 0.0997 µM (active); in [8], 0.103 µM (active); in experiment [9], 0.583 µM (active).
